Measurements: the supplement of paper PMC6555819

Key:
Test in all cases: PBM binding z-score (relative to random genomic background probes); higher = stronger binding; sequences stand for … in GC…GCGATTGACAGCGTAGAATGAAGG
[1] = tested on: FXR:RXRa (NR concentration 270 nM, RXRa partner concentration 90 nM)
How it was run: (§1)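 Scanned fluorescence from custom Agilent 4×180K protein-binding microarrays was regression-normalized. Binding z-scores use random background probes as reference. Ligand-free nuclear receptor dimers were incubated on the arrays for 1 h and detected with antibodies against each partner (one per run).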

[2] = tested on: LXRa:RXRa (NR concentration 270 nM, RXRa partner concentration 90 nM)
How it was run: as §1

[3] = tested on: LXRa homodimer (NR concentration 270 nM)
How it was run: as §1

[4] = tested on: LXRb:RXRa (NR concentration 270 nM, RXRa partner concentration 90 nM)
How it was run: as §1

[5] = tested on: LXRb homodimer (NR concentration 270 nM)
How it was run: as §1

[6] = tested on: PPARa:RXRa (NR concentration 270 nM, RXRa partner concentration 90 nM)
How it was run: as §1

[7] = tested on: PPARg:RXRa (NR concentration 180 nM, RXRa partner concentration 90 nM)
How it was run: as §1

[8] = tested on: PPARg:RXRa 270nM:90nM, anti-RXR (NR concentration 270 nM, RXRa partner concentration 90 nM)
How it was run: as §1

[9] = tested on: PPARg:RXRa 30nM:10nM, anti-RXR (NR concentration 30 nM, RXRa partner concentration 10 nM)
How it was run: as §1

[10] = tested on: PPARg:RXRa 90nM:30nM, anti-RXR (NR concentration 90 nM, RXRa partner concentration 30 nM)
How it was run: as §1

[11] = tested on: PPARg:RXRa DBDmut IVT, anti-RXR (DBD mutation: RXRa K156A/R161A, NR concentration 270 nM, RXRa partner concentration 90 nM)
How it was run: as §1

[12] = tested on: PPARg:RXRa IVT, anti-PPARg (NR concentration 270 nM, RXRa partner concentration 90 nM)
How it was run: as §1

[13] = tested on: PPARg DBDmut:RXRa IVT, anti-PPARg (DBD mutation: PPARg1 K132A/R137A, NR concentration 270 nM, RXRa partner concentration 90 nM)
How it was run: as §1

[14] = tested on: PPARg DBDmut IVT, anti-PPARg (DBD mutation: PPARg1 K132A/R137A, NR concentration 270 nM)
How it was run: as §1

[15] = tested on: PPARg homodimer (NR concentration 180 nM)
How it was run: as §1

[16] = tested on: PXR:RXRa (NR concentration 270 nM, RXRa partner concentration 90 nM)
How it was run: as §1

[17] = tested on: PXR homodimer (NR concentration 270 nM)
How it was run: as §1

[18] = tested on: RARa:RXR (NR concentration 270 nM, RXRa partner concentration 90 nM)
How it was run: as §1

[19] = tested on: RARa homodimer (NR concentration 270 nM)
How it was run: as §1

[20] = tested on: RARb:RXRa (NR concentration 270 nM, RXRa partner concentration 90 nM)
How it was run: as §1

Row | Sequence | PBM binding z-score [1] | PBM binding z-score [2] | PBM binding z-score [3] | PBM binding z-score [4] | PBM binding z-score [5] | PBM binding z-score [6] | PBM binding z-score [7] | PBM binding z-score [8] | PBM binding z-score [9] | PBM binding z-score [10] | PBM binding z-score [11] | PBM binding z-score [12] | PBM binding z-score [13] | PBM binding z-score [14] | PBM binding z-score [15] | PBM binding z-score [16] | PBM binding z-score [17] | PBM binding z-score [18] | PBM binding z-score [19] | PBM binding z-score [20]
1 | CCTAGCAGGCCATTCTGGGTCACTCAAGGCTTGA | 2.69 | 4.53 | 0.0938 | 2.17 | -0.726 | 2.61 | 0.687 | 1.16 | -0.704 | 0.4 | 3.36 | 3.51 | -0.645 | -1.57 | 0.115 | 1.61 | -0.27 | 1.71 | -0.611 | 1.75
2 | TCTTGTAGATCAAGCTGGTTAAGAAAGCCTGAGT | -0.0681 | -0.116 | -0.611 | 0.0138 | -0.299 | 0.383 | -0.868 | 1.04 | 2.54 | 1.73 | 1.49 | 0.0134 | 0.281 | 0.0135 | -0.627 | 0.0638 | 0.0966 | -0.059 | -0.593 | -0.304
3 | TCATATAGGTAATACAGGTGAAAGTTGGCATCTA | 1.53 | 1.59 | 0.587 | 1.49 | 0.359 | 2.79 | 3.47 | 4.06 | 4.44 | 4.48 | 4.09 | 3.7 | 1.17 | 1.27 | 1.53 | 1.23 | 0.642 | 1.77 | 1.84 | 0.87
4 | CAAACTAGGTCAAAGGCCAAAGTCGAGCCAACCA | 5.15 | 3.93 | 0.637 | 3.08 | -0.153 | 6.63 | 11.3 | 9.98 | 9.75 | 10.9 | 7.91 | 8.52 | 1.47 | 0.202 | 1.73 | 2.9 | 0.159 | 4.68 | 0.255 | 4.31
5 | TCTATTAGTTGATCAGGGCAACCGAAACAGCGGA | 0.646 | 0.456 | 0.302 | 0.505 | 0.641 | 0.282 | 0.218 | 2.02 | 3.78 | 2.67 | 2.16 | 0.972 | 0.672 | 0.797 | 0.546 | 0.5 | 0.292 | 0.362 | 0.492 | 0.954
6 | ACAGACAGGTGAGTGAAGGTAATTCAGCTGGACG | 0.214 | 0.102 | -0.0483 | -0.196 | -0.576 | -0.0438 | 0.499 | 0.152 | -0.212 | -0.193 | 0.0687 | 0.119 | 0.248 | -0.584 | -0.206 | -0.2 | -0.191 | -9.88e-05 | -0.0883 | 0.49
7 | AGAGCGAGGGCACGCTGAGTTGATAGCAGAGTAG | 0.547 | 0.397 | -0.567 | -0.142 | -1.31 | 1.17 | 0.555 | -0.0392 | -0.58 | -0.152 | 0.897 | 1.26 | -0.714 | -1.28 | 0.251 | 1.05 | -0.217 | 0.737 | -0.451 | 2.47
